D1 potentiator: potentiators of human D1 dopamine receptor; P21728; actives 0.036% (n = 360,000); HEK293 TREx D1 cells, calcium flux, dopamine EC20 potentiation; AID 504651; potentiation, % at 10 µM; in the data active means potentiation above about 30%; further: 0% is about no effect
D1 antagonist: antagonists of human D1 dopamine receptor. AID 504652. actives 3.2% (n = 360,000). P21728. HEK293 TREx D1 cells, calcium flux, dopamine EC80; stronger effect = lower value. activity change, negative = inhibition, % at 10 µM; in the data active means activity change below about -30%; further: on the % scale 0 is the no-effect control and ±100 the full control effect
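Cells carrying a force-coupled, tetracycline-inducible human D1 receptor report calcium flux. Each well gets a 10 s baseline, compound with 180 s monitoring, then an EC80 dopamine stimulus with a second 180 s kinetic read.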
D1 agonist: activates the human D1 dopamine receptor | P21728 | HEK293 T-REx D1 cells, calcium flux, agonist mode | activation, % at 2 µM | actives 1% (n = 360,000) | AID 504660; further: 0% is about no effect
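Tetracycline-induced HEK293 TREx D1 cells, force-coupled to calcium signalling, were dye-loaded with a no-wash calcium kit. Compound was pin-added after a 10 s baseline. Fluorescence was read kinetically at 1 cycle/s for 180 s, with calcium rises flagged as agonism.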
TRHR agonist-1: activates the human TRH receptor | TRHR cells, calcium flux fluo-8, FDSS agonist mode | activation, % at 2 µM | actives 0.18% (n = 360,000); further: 0% is about no effect
Target sequence (P34981 whole entry, looked up): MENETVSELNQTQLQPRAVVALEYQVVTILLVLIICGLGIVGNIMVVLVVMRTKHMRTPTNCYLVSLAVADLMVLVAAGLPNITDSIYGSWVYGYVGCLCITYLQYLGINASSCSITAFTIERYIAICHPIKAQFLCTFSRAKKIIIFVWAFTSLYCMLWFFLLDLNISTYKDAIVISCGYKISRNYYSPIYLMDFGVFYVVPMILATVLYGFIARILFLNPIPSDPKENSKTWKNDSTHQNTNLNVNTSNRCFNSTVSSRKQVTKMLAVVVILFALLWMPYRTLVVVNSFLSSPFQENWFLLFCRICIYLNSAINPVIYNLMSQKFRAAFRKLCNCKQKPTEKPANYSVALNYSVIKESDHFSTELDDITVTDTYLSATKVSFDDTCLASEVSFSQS
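Steps: seed TRHR cells overnight; add fluo-8 no-wash Ca dye, RT 30 min–1.5 h; record 10 s baseline; pin-transfer compounds; monitor fluorescence 1 cycle/s for the agonist window. Calcium increases flag candidate agonists.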
TRHR enhancer-1: allosterically enhances the human TRH receptor | TRHR cells, fluo-8 calcium fluorescence, EC20 TRH enhancement | enhancement, % at 2 µM | actives 0.66% (n = 360,000) | AID 493056; in the data active means enhancement above about 30%; further: 0% is about no effect
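Enhancer read-out: after compound pinning and an initial kinetic agonist-mode read, an EC20 of TRH (10 nM final) was injected and fluo-8 calcium signal (Ex 480/Em 530) followed at 1 s/cycle for 100 cycles in TRHR-expressing cells.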
TRHR enhancer-2: confirmation of human TRH receptor allosteric enhancers | shares compounds with TRHR enhancer-1 | TRH receptor cell assay, enhancer confirmation qHTS | activity change, negative = inhibition, % at 46.1 µM | 970 tested, under 10 active | AID 493076; active means well fitted curve in the direction sought with a large enough effect; inconclusive means small, poorly fitted or top-dose-only effect, or another doubt; inactive means no such curve, though single readings can be large; an effect the other way counts as inactive or inconclusive;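 further: compound effect scored on response to added TRH at EC20 of 10 nM; 0% is about no effect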
TRHR agonist-2: human TRH receptor agonism confirmation. TRHR-expressing cells, agonist activation read-out. shares compounds with TRHR enhancer-1. actives 8% (n = 970). Potency, µM (top dose mostly 46.1 µM), for the others: top-dose activation, most hits filed as activators; active means well fitted curve in the direction sought with a large enough effect; inconclusive means small, poorly fitted or top-dose-only effect, or another doubt; inactive means no such curve, though single readings can be large; an effect the other way counts as inactive or inconclusive; further: potency means the concentration at half of the fitted maximal effect; 0% is about no effect; nearly all actives have a fitted effect of over 75% in size
An asterisk follows results filed as active; u = inconclusive; x = no result given. A selection: hits, their analogues and other compounds. The true share with any hit is near 4.6%. Unless noted, no stated cut-off is given here; in the data, active means activation above about 30%; inactive means the rest.

SMILES | D1 potentiator | D1 antagonist | D1 agonist | TRHR agonist-1 | TRHR enhancer-1 | TRHR enhancer-2 | TRHR agonist-2
CC1(C)OC(=O)C2(Cc3ccccc3N3CCCC32)C(=O)O1 (stereo unspecified) | -1 | -1 | 13 | 0 | 18 | x | x
O=C(C1=C(O)C(=O)N(c2nccs2)C1c1ccccc1)c1cc2ccccc2o1 (stereo unspecified) | 0 | -14 | 107* | 57* | 2 | u | 4.6µM*
Nc1nc(SCc2c(Cl)cccc2Cl)n[nH]1 | -9 | -23 | 0 | -1 | 45* | 1 | 4%
O=S(=O)(NCc1ccccc1F)NCc1ccccc1F | -7 | -25 | -1 | -1 | 58* | -6 | 0%
N=c1sccn1CC(=O)Nc1ccc(S(N)(=O)=O)cc1 | -3 | 4 | 2 | 1 | 54* | -1 | 0%
CCOCCCNC(=O)c1cc(Sc2ccc(F)cc2)nc2ccccc12 | -4 | 4 | 4 | 0 | 49* | -7 | 3%
C=CCN(CC=C)Cc1c(C)[nH]c2c(C)c(C)ccc2c1=O | -6 | 2 | 2 | -1 | 45* | -4 | -1%
CCOc1ccc(NC(=O)c2ccc3c(SCC(=O)O)c4c(nc3c2)CCC4)cc1 | -2 | -5 | 1 | -2 | 5 | x | x
Cc1[nH]c2ccc(F)cc2c1CCNC(=O)c1cc2cc(Cl)ccc2oc1=O | -1 | -1 | -1 | 0 | 4 | x | x
O=C(Cc1ccc(Cl)cc1)Nc1ccccc1C(=O)N1CCCC1 | -4 | 6 | 10 | 0 | 70* | u | -1%
CC1(C)CN=C(N(Cc2ccccc2)C(=O)Nc2ccccc2)S1 | -3 | 2 | 11 | 3 | 42* | 4 | u
CN1C(=O)c2cccc3c(N(C)C)ccc(c23)C1=O | 2 | -2 | 60* | 44* | 8 | 7 | 16µM*
CCn1c(CC(=O)Nc2ccccc2)n[nH]c1=S | 0 | 7 | 3 | 0 | 52* | 0 | -1%
Cc1ccc2c(NC(=O)c3ccco3)cccc2n1 | 6 | -4 | 1 | 0 | 42* | -1 | 0%
CCOc1ccc(Nc2nc(N3CCOCC3)nc(N3CCOCC3)n2)cc1 | 3 | -15 | 6 | 1 | 50* | -5 | 2%
COc1ccc(N2C(=O)c3cccc4c(N(C)CCO)ccc(c34)C2=O)cc1 | -3 | -3 | 49* | 35* | -10 | -5 | 21µM*
O=C(CSc1nnc(Cc2ccccc2)n1Cc1ccccc1)NCc1ccco1 | 4 | -6 | 2 | 0 | -1 | x | x
O=c1[nH]c2cc3ccccc3cc2nc1C(F)(F)F | 9 | -2 | 17 | 29 | -4 | -2 | u
NC(=O)NCCCC(NC(=O)c1ccc(C#CC2(O)CCCCC2)cc1)C(=O)O (stereo unspecified) | -4 | -4 | 4 | 0 | 43* | -4 | -1%
Cc1ccc2c(=O)cc(C(=O)Nc3sc4c(c3C(=O)NCc3ccccc3)CCCC4)oc2c1C | -1 | 3 | 0 | 0 | -2 | x | x
Cc1cc(C(F)F)n2nc(C(=O)Nc3ccc(C(C)C)cc3)nc2n1 | -3 | 0 | 0 | 0 | 1 | x | x
COCCNC(=O)CN(c1cc(C(F)(F)F)ccc1Cl)S(C)(=O)=O | -1 | -3 | 1 | 0 | -3 | x | x
O=C(Nc1ccccc1C(=O)Nc1ccccc1)c1ccccc1F | -2 | -9 | 2 | 0 | 48* | u | 1%
COc1ccccc1C(=O)N1CCN(Cc2cn[nH]c2-c2ccc(F)cc2F)CC1 | 2 | -4 | 2 | -1 | 57* | -5 | 0%
O=C(NC1CC(=O)N(c2ccc(F)cc2)C1)c1ccc(S(=O)(=O)N2CCOCC2)cc1 (stereo unspecified) | -1 | x | 2 | 1 | 1 | x | x
SMILES | D1 potentiator | D1 antagonist | D1 agonist | TRHR agonist-1 | TRHR enhancer-1 | TRHR enhancer-2 | TRHR agonist-2
O=C(CCCN1C(=O)/C(=C\c2cccs2)SC1=S)Nc1ccccn1 | 0 | -23 | 1 | -1 | -16 | x | x
CC(NC(=O)c1cc2sccc2n1C)c1ccc2c(c1)OCCO2 (stereo unspecified) | 3 | -7 | 6 | 1 | 1 | x | x
CN1C(=O)C(C)(C)N(C(=O)c2cccc([N+](=O)[O-])c2)c2ccccc21 | 1 | 6 | 4 | 0 | 11 | x | x
CCC(C(=O)Nc1cccc(-c2cn3cccnc3n2)c1)c1ccccc1 (stereo unspecified) | 2 | 3 | 1 | 0 | -3 | x | x
O=C(Cn1nc(-c2ccc(Cl)cc2)c2ccccc2c1=O)Nc1cccc(C(F)(F)F)c1 | 7 | -18 | 3 | 0 | -6 | x | x
COc1ccc(-n2c(=O)c3c4c(sc3n(Cc3cc(=O)n5c(C)cccc5n3)c2=O)CCC4)c(OC)c1 | 0 | 11 | 5 | 2 | -3 | x | x
CC(C)(C)c1ccc2c(c1)OC(C(=O)N/N=C\c1ccc[nH]1)CO2 (stereo unspecified) | -2 | 0 | 2 | 0 | 12 | x | x
CCOC(=O)c1ccccc1NC(=O)CSc1ncc2c(n1)-c1ccccc1N(CC)S2(=O)=O | -4 | 5 | 5 | 1 | -5 | x | x
Cc1cc(NC(=O)Nc2nc3c(s2)CCCCCC3)ccc1Br | -1 | 2 | 6 | 0 | -1 | x | x
Cc1cc(=O)n(C)c2ccc(S(=O)(=O)N3CCOCC3)cc12 | -2 | 10 | -2 | 0 | 3 | x | x
O=C(CN1CCCC1)N1c2ccccc2Sc2ccc(Cl)cc21 | 1 | 5 | 3 | 2 | 47* | -5 | 2%
CCN(C(=O)c1cccn(Cc2cccc(Cl)c2)c1=O)c1ccccc1 | -5 | -3 | 1 | 0 | -2 | x | x
COc1ccc(S(=O)(=O)N2CCN(CC(=O)Nc3ccc(Cl)c(C(F)(F)F)c3)CC2)cc1 | -1 | -12 | 10 | 1 | 2 | x | x
CCOC(=O)C1(CC2CC2)CCN(S(=O)(=O)C[C@]23CC[C@H](CC2=O)C3(C)C)CC1 | -4 | 1 | 6 | 34* | 1 | 5 | u
CCOc1ccc(C(=O)Nc2ccc(N3CCN(C)CC3)cc2)cc1[N+](=O)[O-] | 0 | -10 | 2 | 1 | 63* | 7 | 0%
Cc1oc2ccc(O)c(CN3CCN(C)CC3)c2c1C(=O)Nc1ccc(C(C)C)cc1 | -3 | 6 | 20 | 1 | 2 | x | x
Cn1cc(CN2CCCC(C(=O)Nc3cccc(-c4cc5ccccc5[nH]4)c3)C2)cn1 (stereo unspecified) | -9 | -19 | 12 | 1 | 3 | x | x
O=C(Nc1ncc(Cc2ccccc2)s1)C1CCCO1 (stereo unspecified) | -1 | -12 | 3 | -1 | -5 | x | x
Cc1cccc(NC(=O)COc2ccc(Br)cc2/C=N/O)c1 | -6 | 3 | 9 | -1 | 43* | -7 | 2%
CC(C)(C)c1ccc(OCCC(=O)Nc2cccc(S(=O)(=O)N3CCOCC3)c2)cc1 | -3 | -7 | 30 | 1 | 44* | 5 | 0%

Screens (PubChem)
